Compound activity (PubChem BioAssay)
An excerpt weighted towards active compounds, which were near 12% of everything screened.
G9a block = qHTS Assay for Inhibitors of Histone Lysine Methyltransferase G9a; Histone-lysine N-methyltransferase EHMT2 (Homo sapiens), Q96KQ7; G9a H3K9 monomethylation, AlphaScreen, 2 h; Potency, µM (titrated, usually from 102 µM), for inactives: at the highest dose activity, negative = inhibition, actives largely listed as inhibitors; 8.8% of 350,000 active; AID 504332, 2011; note: potency is the fitted concentration of half-maximal effect; % is set by controls: 0 for no effect and ±100 for the full control effect; nearly all actives have a fitted effect of over 75% in size
Target sequence (Q96KQ7 913-1193 limits assumed): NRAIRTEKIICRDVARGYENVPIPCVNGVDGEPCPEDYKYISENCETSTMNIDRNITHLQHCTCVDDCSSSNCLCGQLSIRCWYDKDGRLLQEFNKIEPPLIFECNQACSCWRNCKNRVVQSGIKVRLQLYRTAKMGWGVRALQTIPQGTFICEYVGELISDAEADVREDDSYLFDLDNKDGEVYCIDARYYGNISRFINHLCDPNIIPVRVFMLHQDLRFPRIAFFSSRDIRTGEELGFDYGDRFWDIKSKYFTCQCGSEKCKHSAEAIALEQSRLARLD
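Enzyme 20 nM + cpd, 15 min RT; add b-H3K9 pep 500 nM / SAM 20 uM; 2 h RT; anti-H3K9me1 Ab 0.5 ug/mL + SA donor / anti-rabbit acceptor beads 20 ug/mL each, 10 min; AlphaScreen read.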
HP1b chromo inh = HTS for Inhibitors of HP1-beta Chromodomain Interactions with Methylated Histone Tails; 0.56% of 390,000 active; AID 540317, 2011; Chromobox protein homolog 1 (Homo sapiens), P83916; Potency, µM (top dose mostly 114 µM), for the others: at the highest dose activity change, negative = inhibition, usual class: inhibitors; AlphaScreen HP1-beta / biotin-H3K9me3 peptide binding; note: potency is the fitted concentration of half-maximal effect; nearly all actives have a fitted effect of over 70% in size
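HP1-beta protein (50 nM final) preincubated 30 min at room temperature with biotinylated H3(1-18)K9me3 peptide (50 nM) in PBS pH 7.4, 0.01% Tween-20, then compound added for 30 min. AlphaScreen streptavidin donor/nickel chelate acceptor beads (10 ug/mL final), 30 min dark, luminescence read.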
PLK1 PBD inh = qHTS for Inhibitors of PLK1-PDB (polo-like kinase 1 - polo-box domain): Primary Screen. Serine/threonine-protein kinase PLK1 (Homo sapiens), P53350. Plk1 PBD binding of FITC phosphopeptide, fluorescence polarization. Potency, µM, inactives show max response, negative = inhibition, most hits filed as inhibitors. 2.8% of 360,000 active. AID 720504, 2013; note: potency is the fitted concentration of half-maximal effect; series mostly up to about 57 µM; % is set by controls: 0 for no effect and ±100 for the full control effect; nearly all actives have a fitted effect of over 65% in size
JMJD2A Tudor = qHTS Assay for Inhibitors of JMJD2A-Tudor Domain | Lysine-specific demethylase 4A (Homo sapiens), O75164 | AID 504339, 2011 | AlphaScreen JMJD2A-Tudor / H3K4me3 peptide binding | Potency, µM (top dose mostly 114 µM), without a hit: top-dose activity change, negative = inhibition, usual class: inhibitors | 4.4% of 390,000 active; note: potency is the fitted concentration of half-maximal effect; % is set by controls: 0 for no effect and ±100 for the full control effect; nearly all actives have a fitted effect of over 50% in size
PI5P4K alpha inh = qHTS for Inhibitors of phosphatidylinositol 5-phosphate 4-kinase (PI5P4K); PI5P4Kalpha enzyme, ADP-Glo luminescence, 60 min; hits give low values; max response, %; 1.2% of 330,000 active; AID 652105, 2013; active = max response of -50% or lower; inconclusive = between -30% and -50%; inactive = -30% or higher; note: value at the top dose of about 77 µM; % is set by controls: 0 for no effect and ±100 for the full control effect
Target sequence (P48426 whole entry, looked up): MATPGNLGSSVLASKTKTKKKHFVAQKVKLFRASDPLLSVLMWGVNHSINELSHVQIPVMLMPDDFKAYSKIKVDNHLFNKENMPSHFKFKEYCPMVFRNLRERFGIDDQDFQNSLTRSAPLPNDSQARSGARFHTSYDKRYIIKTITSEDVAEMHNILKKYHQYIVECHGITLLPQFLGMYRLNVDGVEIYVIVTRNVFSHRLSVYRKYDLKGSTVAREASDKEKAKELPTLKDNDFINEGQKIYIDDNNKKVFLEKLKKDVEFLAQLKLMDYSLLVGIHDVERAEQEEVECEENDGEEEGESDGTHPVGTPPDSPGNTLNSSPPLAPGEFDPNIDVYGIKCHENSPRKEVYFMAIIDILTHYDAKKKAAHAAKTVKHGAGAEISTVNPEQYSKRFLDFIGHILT
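ADP-Glo luminescence end-point after a 60 min room-temperature kinase reaction. PI5P4Kalpha and substrate in HEPES pH 7.4 buffer with EGTA, 0.1% CHAPS and 5% DMSO; ATP at 5 microM final.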
BAZ2B block = qHTS Assay for Inhibitors of BAZ2B; AlphaScreen BAZ2B-H3K14Ac peptide displacement; Potency, µM (doses to about 114 µM), for inactives: top-dose activity change, negative = inhibition, actives largely listed as inhibitors; 4.4% of 360,000 active; note: potency is the fitted concentration of half-maximal effect; % is set by controls: 0 for no effect and ±100 for the full control effect; nearly all actives have a fitted effect of over 60% in size
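BAZ2B 50 nM plus b-H3(5-23)K14Ac 50 nM, PBS pH 7.4/0.01% Tween-20, 30 min RT; compound added (max 110 uM), 30 min RT; streptavidin donor/Ni-chelate acceptor beads 10 ug/mL final, 20 min dark; AlphaScreen read.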
The depositor's hits bear a star; [ ] = dose if it differs, or a comment. Unless noted, calls come from the whole dose curve; as a rule, active = well fitted curve in the direction sought with a large enough effect; inconclusive = small, poorly fitted or top-dose-only effect, or another doubt; inactive = no such curve, though single readings can be large; an effect the other way counts as inactive or inconclusive.

What do the screens show for `O=C(Nc1nc2c(Cl)ccc(Cl)c2s1)C1CC1`?
HP1b chromo inh: 16%; PLK1 PBD inh: -2%; JMJD2A Tudor: -9%; PI5P4K alpha inh: 4; BAZ2B block: -7%

How did CNC(=O)c1[nH]cnc1C(=O)NCC(=O)OCc1ccccc1 do in these assays?
G9a block: 45µM*; HP1b chromo inh: 37%; PLK1 PBD inh: -6%; JMJD2A Tudor: -33%; PI5P4K alpha inh: -4; BAZ2B block: -25%

How did CN(C)CCCN(C(=O)/C=C/c1cccs1)c1nc2c(F)cccc2s1 do in these assays?
G9a block: inconclusive; HP1b chromo inh: 3%; PLK1 PBD inh: 1%; JMJD2A Tudor: inconclusive; PI5P4K alpha inh: 4; BAZ2B block: inconclusive

Results for CN1/C(=N\O)c2cccc3cccc1c23 ?
G9a block: 32µM*; HP1b chromo inh: -13%; PLK1 PBD inh: 27µM*; JMJD2A Tudor: 17%; PI5P4K alpha inh: 1; BAZ2B block: 4%

How did CCc1cccc(C)c1NC(=O)CN1C(=O)c2ccccc2Sc2ncccc21 do in these assays?
G9a block: -5%[59 µM]; HP1b chromo inh: 21%; JMJD2A Tudor: -15%; BAZ2B block: -13%

Results for Cc1nc2ccccn2c1/C(O)=C1\C(=O)C(=O)N(CCN(C)C)C1c1ccco1 (configuration not stated) ?
G9a block: inconclusive; HP1b chromo inh: 26%; PLK1 PBD inh: -4%; JMJD2A Tudor: -17%; PI5P4K alpha inh: 7; BAZ2B block: -28%

Results for COc1ccc2c(c1)c(C(=O)CN1CCc3ccccc3C1)c(C)n2C ?
G9a block: 45µM*; HP1b chromo inh: 26%; PLK1 PBD inh: -11%; JMJD2A Tudor: inconclusive; PI5P4K alpha inh: -20; BAZ2B block: -5%

Results for O=C(NCCN1CCOCC1)NC1(C(F)(F)F)Oc2ccc(Cl)cc2O1 (configuration not stated) ?
G9a block: 10µM*; HP1b chromo inh: 34%; PLK1 PBD inh: -21%; JMJD2A Tudor: 40µM*; PI5P4K alpha inh: 8; BAZ2B block: 2%

Results for Cc1onc(-c2ccccc2)c1C(=O)NC(=S)NNC(=O)c1ccccc1O ?
G9a block: -4%[59 µM]; HP1b chromo inh: -6%; PLK1 PBD inh: -18%; JMJD2A Tudor: 79µM*; PI5P4K alpha inh: -3; BAZ2B block: 35µM*

How did COc1cccc(CNC(=S)Nc2cc(OC)ccc2OC)c1 do in these assays?
G9a block: -44%; HP1b chromo inh: 14%; PLK1 PBD inh: -20%; JMJD2A Tudor: -21%; PI5P4K alpha inh: 2; BAZ2B block: inconclusive

Results for O=[N+]([O-])c1ccccc1S(=O)(=O)Nc1ccc(S(=O)(=O)Nc2nccs2)cc1 ?
G9a block: 45µM*; HP1b chromo inh: -14%; PLK1 PBD inh: 27µM*; JMJD2A Tudor: -24%; PI5P4K alpha inh: -6; BAZ2B block: -21%

How did COc1ccc(CN(Cc2ccco2)C(=O)COc2ccc(Cl)cc2C)cc1 do in these assays?
G9a block: 69%[59 µM]; HP1b chromo inh: 67%; JMJD2A Tudor: 3%; BAZ2B block: 32%

Results for COc1ccc(Cl)cc1NC(=O)CN(C)C(=O)c1ccc2c(c1)OCCO2 ?
G9a block: 40µM*; HP1b chromo inh: 24%; PLK1 PBD inh: 0%; JMJD2A Tudor: -8%; PI5P4K alpha inh: -1; BAZ2B block: 4%

How did O=C(NCc1ccccn1)Nc1ccc2c(c1)OCO2 do in these assays?
G9a block: -30%[59 µM]; HP1b chromo inh: 14%; PLK1 PBD inh: -3%; JMJD2A Tudor: 14%; PI5P4K alpha inh: 1; BAZ2B block: 4%

How did COc1ccc(CN2CCNC(=O)C2CC(=O)NC2CCCC2)cc1OC (configuration not stated) do in these assays?
G9a block: 71µM*; HP1b chromo inh: 4%; PLK1 PBD inh: -15%; JMJD2A Tudor: inconclusive; PI5P4K alpha inh: 3; BAZ2B block: -31%

Results for COc1ccc(/C=C/C(=O)NCC(c2ccc(F)cc2)N2CCOCC2)cc1OC (configuration not stated) ?
G9a block: 79µM*; HP1b chromo inh: 51%; PLK1 PBD inh: -11%; JMJD2A Tudor: -5%[11.4 µM]; PI5P4K alpha inh: -3; BAZ2B block: -2%

What do the screens show for `CCC(=O)OC1(C)C(=O)C=C2C=C(c3ccc(C#N)cc3)OC=C2C1=O` (configuration not stated)?
HP1b chromo inh: -20%; PLK1 PBD inh: inconclusive; JMJD2A Tudor: inconclusive; PI5P4K alpha inh: -68*

How did Cc1onc(-c2ccccc2)c1C(=O)N1CCCC1 do in these assays?
G9a block: 55%; HP1b chromo inh: 32%; PLK1 PBD inh: -11%; JMJD2A Tudor: -17%; PI5P4K alpha inh: 5; BAZ2B block: 50µM*

Results for CN1C(=O)/C(=C\c2ccc(N(C)C)cc2)OC1=S ?
G9a block: 77%; HP1b chromo inh: 13%; PLK1 PBD inh: -10%; JMJD2A Tudor: 25µM*; PI5P4K alpha inh: -27; BAZ2B block: 11%

Results for CC1CCCC(C)N1/N=C/c1cccc(Br)c1 (configuration not stated) ?
G9a block: 8%; HP1b chromo inh: -12%; PLK1 PBD inh: 0%; JMJD2A Tudor: -18%; PI5P4K alpha inh: -3; BAZ2B block: inconclusive

What do the screens show for `O=C(O)c1ccc(-c2nc(-c3ccccc3)cs2)cc1`?
G9a block: -2%; HP1b chromo inh: 24%; PLK1 PBD inh: -14%; JMJD2A Tudor: -17%; PI5P4K alpha inh: -30; BAZ2B block: 1%

How did Cc1sc2ncnc(N3CCC(C(=O)Nc4ccc(S(N)(=O)=O)cc4)CC3)c2c1C do in these assays?
G9a block: inconclusive; HP1b chromo inh: 11%; PLK1 PBD inh: -9%; JMJD2A Tudor: -25%; PI5P4K alpha inh: 0; BAZ2B block: -5%

Results for COc1ccc(CN(C)CC2CCCN(CCc3ccc(F)cc3)C2)cc1OC (configuration not stated) ?
G9a block: -7%; HP1b chromo inh: 22%; PLK1 PBD inh: -5%; JMJD2A Tudor: -5%; PI5P4K alpha inh: -1; BAZ2B block: -14%

What do the screens show for `Cc1ccnc(NS(=O)(=O)c2ccc(NC(=O)c3ccc(N4C(=O)CCC4=O)cc3)cc2)n1`?
G9a block: -7%[59 µM]; HP1b chromo inh: 24%; PLK1 PBD inh: -15%; JMJD2A Tudor: -30%; PI5P4K alpha inh: -64*; BAZ2B block: inconclusive
